Laboratory results published in PubChem BioAssay AID1159580 (chemical genetic matrix, 2015).
Among all 5,500 compounds or so, about 2,000 (36%) were called active. Not shown: some 18% with an inconclusive outcome. No stated cut-off is given here; in the data, active means normalized growth mostly below about 0.91 (no sharp cut-off); inconclusive means no clear call, values can overlap the other calls; inactive means mostly above about 0.92. The list shows a part of the results.

Assay: chemical genetic growth profiling, strain panel (AID 1159580);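 further: tested at 20 µM; growth read once vehicle control cultures reached saturation at 30 °C; 1 = growth at the plate median or of vehicle wells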
Details: S. cerevisiae deletion strains, growth OD

Measured: normalized growth

CCOC(=O)c1ncn2c1CN(C)C(=O)c1cc(F)ccc1-2
inactive: locus YAL013W, strain DEP1, stronger effect = lower value 0.994 | locus YAL021C, strain ccr4, stronger effect = lower value 1.01 | locus YAL026C, strain drs2, stronger effect = lower value 1.02 | locus YAL030W, strain snc1, stronger effect = lower value 1.02 | locus YAL040C, strain CLN3, stronger effect = lower value 1 | locus YBL061C, strain skt5, stronger effect = lower value 1.01 | locus YBR009C, strain hhf1, stronger effect = lower value 1.03 | locus YBR023C, strain chs3, stronger effect = lower value 1.02 | locus YBR171W, strain sec66, stronger effect = lower value 1.02 | locus YBR231C, strain swc5, stronger effect = lower value 1.02 | locus YBR279W, strain paf1, stronger effect = lower value 1.01 | locus YCL011C, strain gbp2, stronger effect = lower value 1.01 | locus YCL016C, strain dcc1, stronger effect = lower value 1.02 | locus YCL061C, strain MRC1 (second series), stronger effect = lower value 1 | locus YCL061C, strain MRC1, stronger effect = lower value 1.02 | locus YCL069W, strain vba3, stronger effect = lower value 1.01 | locus YCR088W, strain abp1, stronger effect = lower value 1.02 | locus YDL005C, strain med2, stronger effect = lower value 1.02 | locus YDL040C, strain nat1, stronger effect = lower value 1.02 | locus YDR001C, strain nth1, stronger effect = lower value 1.02 | locus YDR069C, strain doa4, stronger effect = lower value 1.03 | locus YDR137W, strain rgp1, stronger effect = lower value 1 | locus YDR150W, strain NUM1, stronger effect = lower value 1.01 | locus YDR159W, strain sac3, stronger effect = lower value 1.03 | locus YDR195W, strain ref2 1.02 | locus YDR297W, strain sur2, stronger effect = lower value 1.01 | locus YDR334W, strain swr1, stronger effect = lower value 1.02 | locus YDR335W, strain msn5, stronger effect = lower value 1.02 | locus YDR363W, strain ESC2, stronger effect = lower value 0.997 | locus YDR392W, strain spt3, stronger effect = lower value 0.994 | locus YEL003W, strain gim4, stronger effect = lower value 1.02 | locus YEL037C, strain rad23, stronger effect = lower value 1.01 | locus YEL061C, strain CIN8 (second series), stronger effect = lower value 1.02 | locus YER002W, strain NOP16, stronger effect = lower value 0.993 | locus YER015W, strain faa2, stronger effect = lower value 1.01 | locus YER016W, strain bim1, stronger effect = lower value 1.01 | locus YER111C, strain swi4, stronger effect = lower value 1.01 | locus YER155C, strain BEM2 (second series), stronger effect = lower value 1.01 | locus YFR010W, strain ubp6, stronger effect = lower value 1.02 | locus YGL167C, strain pmr1, stronger effect = lower value 1.03 | locus YGL173C, strain kem1, stronger effect = lower value 1.02 | locus YGL227W, strain vid30, stronger effect = lower value 1.02 | locus YGL240W, strain doc1, stronger effect = lower value 1.04 | locus YGL253W, strain hxk2, stronger effect = lower value 1.02 | locus YGR078C, strain PAC10, stronger effect = lower value 1.01 | locus YHR013C, strain ard1, stronger effect = lower value 1.03 | locus YHR027C, strain rpn1, stronger effect = lower value 1.01 | locus YHR030C, strain SLT2, stronger effect = lower value 0.986 | locus YHR079C, strain IRE1, stronger effect = lower value 0.997 | locus YHR142W, strain chs7, stronger effect = lower value 0.972 | locus YJL092W, strain hpr5, stronger effect = lower value 1.02 | locus YJL095W, strain BCK1 (second series), stronger effect = lower value 1.02 | locus YJL095W, strain BCK1, stronger effect = lower value 0.997 | locus YJL115W, strain asf1, stronger effect = lower value 1.02 | locus YJL129C, strain trk1, stronger effect = lower value 1.01 | locus YJL154C, strain vps35, stronger effect = lower value 1.02 | locus YJL164C, strain tpk1, stronger effect = lower value 1.02 | locus YJL166W, strain qcr8, stronger effect = lower value 1.03 | locus YJL187C, strain SWE1, stronger effect = lower value 1.02 | locus YJR066W, strain TOR1, stronger effect = lower value 0.93 | locus YJR075W, strain HOC1, stronger effect = lower value 1 | locus YKL160W, strain elf1, stronger effect = lower value 1.01 | locus YKR026C, strain gcn3, stronger effect = lower value 1.01 | locus YKR091W, strain srl3, stronger effect = lower value 1.01 | locus YLL001W, strain dnm1, stronger effect = lower value 1.01 | locus YLL026W, stronger effect = lower value 1.02 | locus YLL041C, strain sdh2, stronger effect = lower value 1.02 | locus YLR027C, strain aat2, stronger effect = lower value 1.02 | locus YLR113W, strain HOG1, stronger effect = lower value 1.01 | locus YLR221C, strain rsa3, stronger effect = lower value 1.02 | locus YLR258W, strain gsy2, stronger effect = lower value 1.02 | locus YLR262C, strain YPT6 (second series), stronger effect = lower value 1.02 | locus YLR320W, strain mms22, stronger effect = lower value 1.03 | locus YLR342W, strain FKS1, stronger effect = lower value 1.02 | locus YLR357W, strain rsc2, stronger effect = lower value 1.03 | locus YLR370C, strain arc18, stronger effect = lower value 1.02 | locus YLR384C, strain iki3, stronger effect = lower value 1.02 | locus YML120C, strain ndi1, stronger effect = lower value 1 | locus YMR058W, strain fet3, stronger effect = lower value 1.02 | locus YMR125W, strain sto1, stronger effect = lower value 1.03 | locus YMR129W, stronger effect = lower value 1.01 | locus YMR205C, strain PFK2, stronger effect = lower value 1.03 | locus YMR231W, strain pep5, stronger effect = lower value 1.01 | locus YMR307W, strain GAS1, stronger effect = lower value 0.985 | locus YNL071W, strain lat1, stronger effect = lower value 1.01 | locus YNL175C, strain NOP13, stronger effect = lower value 0.999 | locus YNL183C, strain NPR1, stronger effect = lower value 0.938 | locus YNL197C, strain WHI3, stronger effect = lower value 0.999 | locus YNL209W, strain ssb2, stronger effect = lower value 1.02 | locus YNL224C, strain SQS1, stronger effect = lower value 1 | locus YNL248C, strain rpa49, stronger effect = lower value 0.992 | locus YNL322C, strain KRE1 (second series), stronger effect = lower value 1.01 | locus YNR049C, strain mso1, stronger effect = lower value 1.02 | locus YOR001W, strain rrp6, stronger effect = lower value 1.01 | locus YOR070C, strain gyp1, stronger effect = lower value 1.02 | locus YOR080W, strain dia2, stronger effect = lower value 1.02 | locus YOR083W, strain WHI5 (second series), stronger effect = lower value 1.03 | locus YOR083W, strain WHI5, stronger effect = lower value 0.997 | locus YOR106W, strain vam3, stronger effect = lower value 1.01 | locus YOR231W, strain MKK1, stronger effect = lower value 0.983 | locus YOR265W, strain rbl2, stronger effect = lower value 1.02 | locus YOR270C, strain vph1, stronger effect = lower value 1.02 | locus YOR290C, strain snf2, stronger effect = lower value 1.01 | locus YPL051W, strain arl3, stronger effect = lower value 1.01 | locus YPL055C, strain LGE1, stronger effect = lower value 1.01 | locus YPL078C, strain atp4, stronger effect = lower value 1 | locus YPL106C, strain sse1, stronger effect = lower value 1.04 | locus YPL240C, strain hsp82, stronger effect = lower value 1 | locus YPL256C, strain CLN2, stronger effect = lower value 0.973
